A selection: hits, their analogues and other compounds. The true share with any hit is near 3.6%.
Mtb FBA inh – Mtb FBA enzyme inhibitors, primary screen, biochemical, fluorescence, strain H37Rv | AID 588726, 2011 | inhibition, % at 1 µM | 360,000 tested, 2.3% active | Fructose-bisphosphate aldolase (Mycobacterium tuberculosis (strain ATCC 25618 / H37Rv)), … | purified M. tuberculosis FBA, fluorescence read-out; in the data active means inhibition above about 27%;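 further: 0% = vehicle and 100% = reference inhibitor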
Target sequence (P9WQA3 whole entry, looked up): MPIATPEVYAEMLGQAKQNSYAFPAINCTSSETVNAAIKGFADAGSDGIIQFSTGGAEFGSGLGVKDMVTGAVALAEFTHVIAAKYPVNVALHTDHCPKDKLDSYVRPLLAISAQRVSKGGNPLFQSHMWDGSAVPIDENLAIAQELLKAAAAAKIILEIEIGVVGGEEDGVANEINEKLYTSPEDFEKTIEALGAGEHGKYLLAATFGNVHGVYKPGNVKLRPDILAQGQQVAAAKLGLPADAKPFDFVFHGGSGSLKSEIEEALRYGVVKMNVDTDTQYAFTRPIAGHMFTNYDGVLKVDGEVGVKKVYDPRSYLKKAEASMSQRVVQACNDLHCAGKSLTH
Mtb hypoxia rep – PubChem AID 1159583; 300,000 tested, 0.1% active; M. tuberculosis hypoxia-regulated fluorescent reporter, fluorescence; fluorescence inhibition, % (no concentration beside the values); in the data active means fluorescence inhibition mostly above about 23%, no sharp cut-off; inactive means mostly below about 17%
GDH-TPI counter – GDH-TPI coupling enzyme inhibitors, primary screen, artefact control for M. tuberculosis FBA inhibitor project, biochemical, absorbance, full deck | AID 588335, 2011 | 360,000 tested, 1.2% active | GDH-TPI coupled enzyme counterscreen, NADH absorbance | inhibition, % at 4.8 µM; in the data active means inhibition above about 30%;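 further: 0% = DMSO wells and 100% = wells lacking the enzyme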
Mtb betalactam – beta-lactam sensitization of Mtb H37Rv, H37Rv | inhibition, % at 25 µM | 330,000 tested, 0.27% active | M. tuberculosis H37Rv growth with meropenem, percent inhibition; call rule not given here;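 further: growth measured after seven days incubation then overnight dye step; 0% = bacteria only wells and 100% = bacteria with antibiotic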
VHR inh abs – VHR1 phosphatase inhibitors, primary screen, biochemical, absorbance, uHTS. recombinant VHR phosphatase, pNPP absorbance. inhibition, % at 13.3 µM. 290,000 tested, 0.52% active; in the data active means inhibition above about 50%
Numbers without * were called inactive; / = not tested or not shown; + = active, no number.

SMILES	Mtb FBA inh	Mtb hypoxia rep	GDH-TPI counter	Mtb betalactam	VHR inh abs
Cc1c(Cc2ccccc2)c(=O)oc2cc(OCC(=O)N3CCC(C(=O)O)CC3)ccc12	148*	/	32*	-5	21
C=CCNC(=O)c1cc2c(=O)n3ccccc3nc2s1	+	-1	12	4	13
COc1ccc2cc(C3=CC(=O)CCC3)ccc2c1	23	6	31*	/	/
Cc1cc(C)nc(SCC(=O)NN=C/C(Br)=C/c2ccccc2)n1	/	4	/	/	/
C#CCOc1c(Cl)cc(C2C3=C(CCCC3=O)N(CC(=O)O)C3=C2C(=O)CCC3)cc1OC	159*	/	16	2	4
O=C(O)c1cccc(-c2ccc(/C=N/NC(=O)C3COc4ccccc4O3)o2)c1 (configuration not stated)	5	/	38*	4	17
Cc1cccc(N2CCN(S(=O)(=O)c3ccc4c(c3)CCN4C(=O)CCC(=O)O)CC2C)c1 (configuration not stated)	-3	7	0	5	54*
COC(=O)C1=C(c2ccc(F)cc2F)CC2CCC1N2C(=O)NCCOc1ccccc1Cl (configuration not stated)	/	-4	/	/	/
COc1cc(/C=C2\NC(=S)N(C)C2=O)ccc1O	-17	6	12	1	-14
O=C(NCCc1ccccc1)c1nc2nc(-c3cccs3)cc(C(F)(F)F)n2n1	+	-5	31*	-1	-22
CCC(C)=NNc1nc(-c2cc3cccc(OC)c3oc2=O)cs1	/	-17	/	/	/
COc1ccc(NC(=O)Nc2cccc3c2OC(CN(C)C(=O)NC(C)C)C(C)CN(C(C)CO)C3=O)cc1 (configuration not stated)	/	3	/	/	/
O=c1[nH]c(=O)c2nc(-c3ccc(Cl)cc3)cnc2[nH]1	+	1	9	-4	5
C#CCOCCOCCOCCNc1nc(N2CCN(C(=O)C(CCC(=O)O)n3cc(C(N)CO)nn3)CC2)nc(N2CCN(C(=O)C(CCC(=O)O)n3cc(C(N)CC(C)C)nn3)CC2)n1 (configuration not stated)	/	1	/	/	/
COc1ccccc1N1CCN(CC(=O)c2ccc3ccn(C(C)=O)c3c2)CC1	7	/	7	-2	-9
COc1cc(/C=C/C(C)=NNc2ccccc2)ccc1O	1	19	32*	/	/
CC(=O)Oc1ccc(/C=C(\NC(=O)c2cccc(Br)c2)C(=O)Nc2ccc(C(=O)O)cc2)cc1	-1	2	32*	3	/
Oc1ccc(C=NNc2ccccc2)cc1	/	7	/	/	/
Cc1cc2c(=O)n(NC(N)=O)c(C)nc2s1	150*	/	-2	-5	15
CC(=NNc1ccc([N+](=O)[O-])cc1[N+](=O)[O-])C(C)C(C)C (configuration not stated)	/	2	/	/	/
CCOc1ccc(C=NNc2cc(=O)n(C)c(=O)n2C)cc1	/	10	/	/	/
O=C1Nc2ccc(S(=O)(=O)NCCC3=CCCCC3)c3cccc1c23	13	-10	-3	-4	24
COc1cc(/C=N/NC(=S)Nc2cccc(C(=O)O)c2)ccc1O	4	/	32*	-3	8
Cc1cccc(NC(=S)NN=Cc2cccc([N+](=O)[O-])c2)c1	/	6	/	/	/
Cc1cc(-c2nc3cc(F)ccc3s2)ccc1N	/	/	38*	/	/
SMILES	Mtb FBA inh	Mtb hypoxia rep	GDH-TPI counter	Mtb betalactam	VHR inh abs
Cc1ccc(S(=O)(=O)c2cc3ccc(O)cc3oc2=O)cc1C	+	15	0	-2	7
CC(=O)Nc1ccc(Br)c2ccccc12	-3	13	5	5	11
CC(=O)Nc1ccc(NC(=O)CC(C)=NNC(=O)C(=O)N2CCCC2)cc1	/	7	/	/	/
CC1CCCC(=NNS(=O)(=O)c2ccccc2)C1 (configuration not stated)	/	4	/	/	/
O=C(NC(CSCc1ccccc1)C(=O)NN=Cc1ccc(O)cc1O)c1ccc([N+](=O)[O-])cc1 (configuration not stated)	/	-2	/	/	/
O=C(NCCCN1CCOCC1)C(=O)NN=Cc1c2ccccc2cc2ccccc12	/	4	/	/	/
c1coc(-c2nnc(-c3ccc4c(c3)OCO4)o2)c1	/	9	/	/	-9
CN(c1ccccc1)c1ccc(/C=C(/CCC(=O)O)c2nc3ccccc3s2)cc1[N+](=O)[O-]	-7	7	32*	/	/
CC(=O)NNC(=O)c1sc(=S)n(C)c1C	-4	-9	33*	32	14
CCCN1CCN(CCCNC(=O)c2cc3c(s2)-c2c(C)cccc2OC3)CC1	+	12	21	3	25
CCCCN1CC(=O)N2C3c4ccc(OC)cc4OCC3C(C(=O)OCC)[C@]2(C)C1=O (some centres not stated)	/	13	/	/	/

From PubChem
